Experimental data published in PubChem BioAssay (EPA / NIEHS).
“And” between values parts separate entries of the source, which are not always exact repeats. Equal entries are not always repeated. Records with an inconclusive call do not appear. A structure can be active in one record and inactive in another. The source made the active and inactive calls. Rule for the calls, unless noted: active = hit-call score of the fitted dose curve at least 0.9, where 1 is the maximum; inactive = score below 0.9.

Key:
[1] = read-out: solute carrier (SLCO1B1), SLCO1B1 (gene 10599); experiment: LTEA_HepaRG_SLCO1B1: Life Technologies and Expression Analysis (LTEA) Assay for solute carrier (SLCO1B1) using HepaRG (AID 2283530); details: mRNA level, 48 h; actives raise or lower the signal
Procedure, shortened: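 Differentiated human HepaRG cells were exposed for 48 h in serum-free induction medium to eight half-log concentrations, top 100 uM, in 0.5% DMSO. SLCO1B1 mRNA was measured by qRT-PCR, normalized to ACTB, GAPDH and POLR2A, and fitted bidirectionally against DMSO.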

[2] = read-out: Transforming Growth Factor (TGFA), TGFA (gene 7039); experiment: LTEA_HepaRG_TGFA: Life Technologies and Expression Analysis (LTEA) Assay for Transforming Growth Factor (TGFA) using HepaRG (AID 2283532); details: mRNA level, 48 h; actives raise or lower the signal
Procedure, shortened: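 Differentiated HepaRG cells exposed 48 hours in serum-free induction medium, 0.5% DMSO vehicle, 8-point half-log series from 100 uM, in duplicate. TGFA mRNA by TaqMan qRT-PCR, normalised to ACTB, GAPDH, POLR2A; bidirectional fit versus DMSO.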

[3] = read-out: Transforming Growth Factor (TGFB1), TGFB1 (gene 7040); experiment: LTEA_HepaRG_TGFB1: Life Technologies and Expression Analysis (LTEA) Assay for Transforming Growth Factor (TGFB1) Transporter using HepaRG (AID 2283533); details: mRNA level, 48 h; actives raise or lower the signal
Procedure, shortened: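 Differentiated HepaRG cells exposed 48 hr in serum-free induction medium to eight half-log concentrations up to 100 uM (0.5% DMSO), duplicate; TGFB1 mRNA by TaqMan qRT-PCR normalised to ACTB, GAPDH, POLR2A; bidirectional fit against DMSO.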

TIMP1, TIMP1 (gene 7076) = experiment: LTEA_HepaRG_TIMP1: Life Technologies and Expression Analysis (LTEA) Assay for TIMP1 using HepaRG (AID 2283534); details: mRNA level, 48 h; actives raise or lower the signal;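 note: TaqMan qRT-PCR signal normalized to ACTB GAPDH and POLR2A housekeeping genes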
Procedure, shortened: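 Differentiated HepaRG cells exposed 48 h in serum-free induction medium, duplicates, eight half-log concentrations from 100 uM in 0.5% DMSO. TIMP1 mRNA by qRT-PCR normalized to ACTB, GAPDH, POLR2A; bidirectional fitting against DMSO.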

[4] = read-out: Tumor necrosis factor receptor 1 (TNFRSF1A), TNFRSF1A (gene 7132); experiment: LTEA_HepaRG_TNFRSF1A: Life Technologies and Expression Analysis (LTEA) Assay for Tumor necrosis factor receptor 1 (TNFRSF1A) using HepaRG (AID 2283535); details: mRNA level, 48 h; actives raise or lower the signal
Procedure, shortened: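 Differentiated HepaRG cells in serum-free induction medium, exposed 48 h in duplicate to 8 half-log concentrations up to 100 uM in 0.5% DMSO. TNFRSF1A mRNA by Fluidigm TaqMan qRT-PCR, normalized to ACTB, GAPDH, POLR2A; bidirectional fit.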

[5] = read-out: Thyroid Hormone Responsive (THRSP), THRSP (gene 7069); experiment: LTEA_HepaRG_THRSP: Life Technologies and Expression Analysis (LTEA) Assay for Thyroid Hormone Responsive (THRSP) using HepaRG (AID 2283536); details: mRNA level, 48 h; actives raise or lower the signal
Procedure, shortened: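 Differentiated HepaRG cells treated 48 h in serum-free induction medium with 8 half-log concentrations up to 100 uM (0.5% DMSO), duplicates. THRSP mRNA by TaqMan qRT-PCR normalised to ACTB, GAPDH, POLR2A; bidirectional fit versus DMSO.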

[6] = read-out: Cellular tumor antigen p53 (Homo sapiens) (UniProt P04637); experiment: LTEA_HepaRG_TP53: Life Technologies and Expression Analysis (LTEA) Assay for Tumor Protein P53 (TP53) using HepaRG (AID 2283537); details: mRNA level, 48 h; actives raise or lower the signal
Procedure, shortened: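 Gain or loss of TP53 mRNA signal is scored relative to 0.5% DMSO after 48 h chemical treatment of HepaRG liver cells, tested in duplicate at eight half-log concentrations up to 100 uM.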

[7] = read-out: UDP glucuronosyltransferase (UGT1A1), UGT1A1 (gene 54658); experiment: LTEA_HepaRG_UGT1A1: Life Technologies and Expression Analysis (LTEA) Assay for UDP glucuronosyltransferase (UGT1A1) using HepaRG (AID 2283538); details: mRNA level, 48 h; actives raise or lower the signal
Procedure, shortened: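 Human liver HepaRG cultures receive test chemical for 48 h, up to 100 uM in 0.5% DMSO, with phenobarbital induction controls. UGT1A1 mRNA is measured by qRT-PCR and normalized to ACTB, GAPDH and POLR2A.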

[8] = read-out: UDP glucuronosyltransferase (UGT1A6), UGT1A6 (gene 54578); experiment: LTEA_HepaRG_UGT1A6: Life Technologies and Expression Analysis (LTEA) Assay for UDP glucuronosyltransferase (UGT1A6) using HepaRG (AID 2283539); details: mRNA level, 48 h; actives raise or lower the signal
Procedure, shortened: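 Differentiated HepaRG cells, ~100,000/well, were exposed for 48 h in serum-free induction medium with 0.5% DMSO to 8-point half-log series topping at 100 uM, in duplicate. mRNA measured by Fluidigm TaqMan qRT-PCR, normalized to ACTB, GAPDH and POLR2A.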

[9] = read-out: X-box binding protein 1 (XBP1), XBP1 (gene 7494); experiment: LTEA_HepaRG_XBP1: Life Technologies and Expression Analysis (LTEA) Assay for X-box binding protein 1 (XBP1) using HepaRG (AID 2283540); details: mRNA level, 48 h; actives raise or lower the signal
Procedure, shortened: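 Differentiated human HepaRG cells in serum-free induction medium exposed 48 h in duplicate to eight half-log concentrations up to 100 uM in 0.5% DMSO. XBP1 mRNA measured by Fluidigm TaqMan qRT-PCR, normalized to ACTB, GAPDH, POLR2A; bidirectional fitting against DMSO.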

[10] = LTEA_HepaRG_LDH_cytotoxicity: Cytotoxicity Assessment in the Life Technologies and Expression Analysis (LTEA) Assay (AID 2283563; active = hit-call score of the fitted dose curve at least 0.9, where 1 is the maximum;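 for AC50: LDH activity released into spent culture medium as a marker of cell death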)
Procedure, shortened: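 Differentiated HepaRG cells in serum-free induction medium, exposed 48 h in duplicate to 8 half-log concentrations up to 100 uM in 0.5% DMSO. Cytotoxicity from LDH measured in spent medium, fit relative to DMSO.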

[11] = TOX21_p53_BLA_p2_viability: Viability Assessment in the Tox21 HCT-116 p53 Agonism Beta-lactamase Assay, Phase 2 (AID 2283591; active = hit-call score of the fitted dose curve at least 0.9, where 1 is the maximum;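 note: compound exposure lasted 16 h at 37 °C; actives lower the ATP signal meaning cytotoxicity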)
Procedure, shortened: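 HCT116 p53-bla cells, 4000/well, dosed after 5 h plating (217-fold dilution of DMSO stocks) and incubated 16 h at 37C. Viability taken as cellular ATP by CellTiter-Glo luminescence after 30 min RT; signal loss marks cytotoxicity.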

[12] = target: Cellular tumor antigen p53 (Homo sapiens) (UniProt P04637); experiment: TOX21_p53_BLA_p2_ratio: Tox21 HCT-116 p53 Agonism Beta-lactamase Assay, Ratio, Phase 2 (AID 2283592; active = hit-call score of the fitted dose curve at least 0.9, where 1 is the maximum)
Chain of Cellular tumor antigen p53 (Homo sapiens) (P04637 whole entry, looked up): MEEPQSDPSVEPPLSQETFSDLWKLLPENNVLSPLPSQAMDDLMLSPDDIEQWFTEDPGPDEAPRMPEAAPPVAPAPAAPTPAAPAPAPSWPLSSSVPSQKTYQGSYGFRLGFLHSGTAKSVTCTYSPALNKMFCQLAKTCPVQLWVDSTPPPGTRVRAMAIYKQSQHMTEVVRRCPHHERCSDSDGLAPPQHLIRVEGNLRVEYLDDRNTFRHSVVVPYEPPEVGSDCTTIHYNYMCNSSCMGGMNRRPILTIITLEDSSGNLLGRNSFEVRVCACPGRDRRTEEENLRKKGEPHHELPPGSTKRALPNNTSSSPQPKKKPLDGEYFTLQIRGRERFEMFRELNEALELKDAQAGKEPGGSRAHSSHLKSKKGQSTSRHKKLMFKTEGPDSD
Procedure, shortened: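 HCT-116 cells with p53-responsive beta-lactamase reporter, 4000 cells/well, preincubated 5 h, then compound in DMSO (217-fold dilution) for 16 h at 37C. CCF4-AM substrate 2 h at room temperature; 460/530 nm emission ratio fitted upward versus DMSO.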

[13] = TOX21_p53_BLA_p3_viability: Viability Assessment in the Tox21 HCT-116 p53 Agonism Beta-lactamase Assay, Phase 3 (AID 2283593; active = hit-call score of the fitted dose curve at least 0.9, where 1 is the maximum;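 note: cells exposed to compound for 16 h before reading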)
Procedure, shortened: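 HCT116 cells, 4000/well, dosed 5 h after plating by pin transfer (217-fold dilution from DMSO stock) and incubated 16 h at 37C, 5% CO2. Viability read as ATP luminescence with CellTiter-Glo after 30 min at room temperature.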

[14] = target: Cellular tumor antigen p53 (Homo sapiens) (UniProt P04637); experiment: TOX21_p53_BLA_p3_ratio: Tox21 HCT-116 p53 Agonism Beta-lactamase Assay, Ratio, Phase 3 (AID 2283596; active = hit-call score of the fitted dose curve at least 0.9, where 1 is the maximum)
Procedure, shortened: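 HCT116 p53-bla cells (4000/well) given compound in DMSO (217-fold dilution) after 5 h, incubated 16 h at 37C. CCF4-AM substrate 2 h at room temperature; 460/530 nm emission ratio, gain fitted against DMSO.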

[15] = TOX21_p53_BLA_p4_viability: Viability Assessment in the Tox21 HCT-116 p53 Agonism Beta-lactamase Assay, Phase 4 (AID 2283597; active = hit-call score of the fitted dose curve at least 0.9, where 1 is the maximum;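 note: hits lower the luminescence signal meaning cytotoxicity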)
Procedure, shortened: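 HCT-116 p53-bla cells, 4000/well, dosed after 5 h attachment and incubated 16 h at 37 °C, 5% CO2. Viability from CellTiter-Glo ATP luminescence after 30 min at room temperature, taken after the beta-lactamase read; loss of signal indicates cytotoxicity.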

[16] = TOX21_p53_BLA_p5_viability: Viability Assessment in the Tox21 HCT-116 p53 Agonism Beta-lactamase Assay, Phase 5 (AID 2283600; active = hit-call score of the fitted dose curve at least 0.9, where 1 is the maximum)
Procedure, shortened: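 HCT-116 p53 beta-lactamase reporter cells, 4000/well, were exposed to compound (pin transfer, 217-fold dilution) for 16 hours at 37C. Cellular ATP was read by CellTiter-Glo luminescence after 30 min at room temperature.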

[17] = target: Cellular tumor antigen p53 (Homo sapiens) (UniProt P04637); experiment: TOX21_p53_BLA_p4_ratio: Tox21 HCT-116 p53 Agonism Beta-lactamase Assay, Ratio, Phase 4 (AID 2283601; active = hit-call score of the fitted dose curve at least 0.9, where 1 is the maximum)
Procedure, shortened: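 HCT-116 p53 beta-lactamase reporter cells (4000/well) preincubated 5 h, then compound (217-fold dilution of DMSO stock) for 16 h at 37C. CCF4-AM substrate added 2 h at room temperature; 460/530 nm emission ratio fitted upward versus DMSO.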

[18] = ATG_XTT_Cytotoxicity: Cytotoxicity Assessment in the Attagene TRANS-FACTORIAL HepG2 Assay (AID 2283584; active = hit-call score of the fitted dose curve at least 0.9, where 1 is the maximum)
Procedure, shortened: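 HepG2 cells transiently transfected with GAL4-UAS multiple reporter units, dosed 24 h; cytotoxicity read by XTT as loss of signal versus DMSO baseline.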

[19] = read-out: sulfotransferase 2A1 (SULT2A1), SULT2A1 (gene 6822); experiment: LTEA_HepaRG_SULT2A1: Life Technologies and Expression Analysis (LTEA) Assay for sulfotransferase 2A1 (SULT2A1) using HepaRG (AID 2283531); details: mRNA level, 48 h; actives raise or lower the signal
Procedure, shortened: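 HepaRG human liver cells, 48 h exposure in serum-free induction medium to 8 half-log concentrations topping at 100 µM (0.5% DMSO), duplicate wells. SULT2A1 mRNA measured by TaqMan qRT-PCR, normalized to ACTB/GAPDH/POLR2A; bidirectional fit against DMSO.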

Measured: AC50

CC1(c2ccc(Oc3ccccc3)cc2)OC(=O)N(Nc2ccccc2)C1=O (centres undefined)
active: [1] 30.6 µM | [2] 8.82 µM | [5] 24.1 µM | [6] 12.9 µM | [8] 50.2 µM | [10] 50.2 µM | [12] 16.9 µM | [15] 19.5 µM | [17] 51.2 µM
inactive: [3] | TIMP1, TIMP1 (gene 7076) | [4] | [7] | [9] | [11] | [13] | [14] | [16]

CCC(C)(NC(=O)c1cc(Cl)c(C)c(Cl)c1)C(=O)CCl (centres undefined)
inactive: [2] | TIMP1, TIMP1 (gene 7076) | [6] | [9]
active: [1] 75.8 µM | [3] 75.6 µM | [4] 90.6 µM | [5] 95.3 µM | [7] 12.4 µM | [8] 80.3 µM | [10] 77.6 µM | [11] 71.9 µM | [12] 30.2 µM | [13] 76.4 µM | [14] 29.6 µM | [15] 60.3 µM | [16] 74.7 µM | [17] 66.8 µM

Oc1ccc(Cl)cc1Cc1ccccc1
active: [1] 81.5 µM | [5] 78.1 µM and 50.5 µM and 87.7 µM | [8] 81.1 µM | [10] 91.5 µM and 93.3 µM and 94.7 µM | [11] 70.3 µM and 66.7 µM | [12] 85 µM and 57.2 µM | [13] 72.8 µM | [15] 67.5 µM and 23.3 µM and 36.5 µM | [16] 73.6 µM and 70.6 µM | [17] 86.5 µM and 41.3 µM
inactive: [1] | [2] | [3] | TIMP1, TIMP1 (gene 7076) | [4] | [6] | [7] | [8] | [9] | [18] | [12] | [13] | [14] | [16] | [17]

C#CCN1C(=O)COc2cc(F)c(N3C(=O)C4=C(CCCC4)C3=O)cc21
inactive: [1] | [19] | [2] | [3] | TIMP1, TIMP1 (gene 7076) | [4] | [5] | [8] | [9] | [10]
active: [7] 1.95 µM

O=C(O)C(F)(F)C(F)(F)C(F)(F)C(F)(F)C(F)(F)C(F)(F)C(F)(F)F
inactive: [1] | [2] | [3] | TIMP1, TIMP1 (gene 7076) | [4] | [5] | [6] | [8] | [9] | [10] | [18] | [11] | [12] | [13] | [14] | [15] | [16] | [17]
active: [5] 26.1 µM | [6] 12.3 µM | [7] 3.11 µM and 7.73 µM | [9] 50 µM
